The source of these data is PubChem BioAssay (EPA / NIEHS).

Results filed as inconclusive are left out. Activity calls are given as the source filed them. How the source made its calls: active means hit-call score of the fitted dose curve at least 0.9, where 1 is the maximum; inconclusive means response in the unintended direction; inactive means score below 0.9.

The nature of the assay: Tanguay_ZF_120hpf_TRUN_legacy: (Legacy) Oregon State University Tanguay Lab 120 Hour Post-fertilization zebrafish Assay for Truncated Body (AID 2283655). Put shortly: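 Single dechorionated zebrafish embryos received test chemical from 6 hpf in 0.64% DMSO, kept at 28C. At 120 hpf, brightfield inspection noted any truncated body.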
For `C=CCCCCCCCCC(=O)O`, the compound was called inactive. For the compound `Cn1c(=O)cc(Oc2ccc(F)cc2F)c2cnc(NCC(C)(C)O)nc21`, the outcome was inactive. Next, `CC[C@H]1OC(=O)[C@H](C)[C@@H](O[C@H]2C[C@@](C)(OC)[C@@H](O)[C@H](C)O2)[C@H](C)[C@@H](O[C@@H]2O[C@H](C)C[C@H](N(C)C)[C@H]2O)[C@](C)(O)C[C@@H](C)C(=O)[C@H](C)[C@@H](O)[C@]1(C)O`: “inactive”; `CCN(C(=O)c1cc(C)cc(OC[C@H](C)Nc2ccncc2)c1)C(C)C`: “inactive”. Turning to `C[C@](N)(Cc1ccc(O)c(O)c1)C(=O)O`, the call was inactive.

As for `CC(O)CN(CCN(CC(C)O)CC(C)O)CC(C)O` (stereo not given), the call was inactive. Next, `CCNc1ccccc1`: “inactive”. Next, `CCC(C)(C)C(=O)O[C@H]1C[C@@H](C)C=C2C=C[C@H](C)[C@H](CC[C@@H]3C[C@@H](O)CC(=O)O3)[C@H]21`: “inactive”. Next, `CC[C@H](C)C(=O)O[C@H]1C[C@@H](C)C=C2C=C[C@H](C)[C@H](CC[C@@H]3C[C@@H](O)CC(=O)O3)[C@H]21`: “inactive”.

As for `CCCCCCCCCCCCCCCO`, the call was inactive. For `Cn1c(=O)c2c(ncn2C)n(C)c1=O`, the result was inactive. On to `CCCCCCc1ccc(O)cc1O`, for which the outcome was inactive.

Regarding `CC(C)=CCCC(C)CCO` (stereo not given), the compound was classed as inactive. Take `CN(C)c1ccc(Cc2ccc(N(C)C)cc2)cc1`: the result was inactive.

In the case of `CCOCCO`, the result was inactive. Take `CN(C)c1ccc(N=NS(=O)(=O)O)cc1`: the result was inactive.

Regarding `CCCC(=O)OCC`, the call was inactive. Then `Cc1ccc(O)cc1`, with “inactive”; and `O=c1[nH]c2ccc(S(=O)CCN3CCC(Cc4ccc(F)cc4)CC3)cc2o1` (stereo not given), with “inactive”. For the compound `CNCc1ccc(NC(=O)c2c[nH]c3c2C(=O)CCC3)cc1`, the compound was called inactive.
